# PubChem BioAssay (NCATS)
# Records with an inconclusive call do not appear. Activity calls are given as the source filed them. Unless noted, how the calls were made is not given here.
# Legend:
# [1] = qHTS profiling for inhibitors of Plasmodium falciparum (HB3) proliferation (AID 743324; active means well fitted curve in the direction sought with a large enough effect; an effect the other way counts as inactive or inconclusive;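 further: 100% = DMSO vehicle wells and 0% = artemisinin-treated control wells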); settings: Plasmodium falciparum HB3 blood-stage proliferation; at 28.7 µM (top of the series)
# Procedure, shortened: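 SYBR Green fluorescence (485 ex/535 em) of lysed cultures, incubated overnight at room temperature in the dark, quantifies parasite DNA. Infected erythrocytes at 0.3% parasitemia and 2.5% hematocrit were exposed 72 h; values normalized to DMSO and 0.29 uM artemisinin controls.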
# [2] = qHTS profiling of the MIPE4 collection as inhibitors of Plasmodium falciparum (3D7) proliferation (AID 743344);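 further: scaled between DMSO vehicle wells and 0.29 µM artemisinin as full inhibition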; settings: P. falciparum 3D7 in erythrocytes, SYBR Green DNA fluorescence, 72 h; at 28.5 µM (top of the series) unless noted
# Procedure, shortened: (§1)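 Parasite DNA was quantified by SYBR Green I fluorescence (ex 485, em 535 nm) after overnight lysis in saponin/Triton buffer at room temperature. Cultures at 0.3% parasitemia and 2.5% hematocrit were first exposed to compound for 72 h at 37 C; signals were normalised to artemisinin (0.29 uM) and vehicle wells.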
# [3] = qHTS profiling of the MIPE4 collection as inhibitors of Plasmodium falciparum (DD2) proliferation (AID 743345); settings: P. falciparum Dd2 in erythrocytes, SYBR Green DNA, 72 h; at 28.5 µM (top of the series) unless noted
# Procedure, shortened: as §1
# [4] = qHTS profiling of the MIPE4 collection as inhibitors of Plasmodium falciparum (DD2) proliferation (Rep 2) (AID 743346); settings: P. falciparum Dd2 in erythrocytes, SYBR Green DNA, 72 h; at 28.5 µM (top of the series) unless noted
# Procedure, shortened: as §1
# [5] = qHTS profiling of the MIPE4 collection as inhibitors of Plasmodium falciparum (HB3) proliferation (AID 743347);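 further: plate controls were DMSO vehicle wells for no effect and artemisinin wells for full effect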; settings: P. falciparum HB3 in erythrocytes, SYBR Green DNA, 72 h; at 28.5 µM (top of the series) unless noted
# Procedure, shortened: as §1
# [6] = High-throughput drug toxicity screening in the BPDCN cell line Gen2.2 (AID 1224824); settings: Gen2.2 BPDCN cells; at 45.8 µM (top of the series) unless noted;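 further: cells exposed to compounds for 48 h before reading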
# Procedure, shortened: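 CellTiter-Glo luminescence after 48 h compound exposure of Gen2.2 cells; percent activity set with DMSO as 100% and bortezomib (9.2 uM final) as 0%. Cells seeded at 500 per well, RPMI + 10% FBS, 37 °C.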
# [7] = High-throughput drug toxicity screening in the BPDCN cell line Cal-1 (AID 1224825); settings: Cal-1 BPDCN cell viability, qHTS; at 45.8 µM (top of the series) unless noted
# Procedure, shortened: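 CellTiter-Glo luminescence after 48 h compound exposure; percent activity scaled with DMSO as 100% and bortezomib (9.2 uM final) as 0%. Cal-1 cells seeded at 500/well in RPMI, 10% FBS, no phenol red.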
# [8] = qHTS assay for measurement of the activity of small molecule inhibitors on Zika virus induced Caspase-3 activity in human astrocytoma cells (AID 1224859; active means well fitted curve in the direction sought with a large enough effect; an effect the other way counts as inactive or inconclusive;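 further: plate controls were ZIKV-infected untreated cells for no effect and uninfected cells for full effect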)
# Procedure, shortened: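 Caspase activation in ZIKV-infected SNB-19 cells (2 FFU/cell, 6 h) measured by Caspase-Glo 3/7 luminescence after 30 min RT; compound pre-incubated 1 h; normalised to uninfected and infected controls.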
# [9] = qHTS Screen of the MIPE 4.0 Collection Against Ewings Sarcoma (RDES) (AID 1259252; active means well fitted curve in the direction sought with a large enough effect; an effect the other way counts as inactive or inconclusive; further: nearly all actives have a fitted effect of over 35% in size; further: potency means the concentration at half of the fitted maximal effect)
# Procedure, shortened: (§2)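 Viability screen: 48 h incubation at 37C, 95% humidity, 5% CO2 with serially titrated compound, followed by CellTiter-Glo readout.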
# [10] = qHTS Screen of the MIPE 4.0 Collection Against Ewings Sarcoma (TC71) (AID 1259253; active means well fitted curve in the direction sought with a large enough effect; an effect the other way counts as inactive or inconclusive; further: nearly all actives have a fitted effect of over 40% in size; further: potency means the concentration at half of the fitted maximal effect)
# Procedure, shortened: as §2
# [11] = qHTS Screen of the MIPE 4.0 Collection Against Ewings Sarcoma (EW8) (AID 1259255; active means well fitted curve in the direction sought with a large enough effect; an effect the other way counts as inactive or inconclusive; further: nearly all actives have a fitted effect of over 35% in size; further: potency means the concentration at half of the fitted maximal effect;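 on viability: 100% = DMSO-treated cells and 0% = medium-only wells without cells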)
# Procedure, shortened: as §2
# [12] = qHTS Screen of the MIPE 4.0 Collection Against Ewings Sarcoma (TC32) (AID 1259256; active means well fitted curve in the direction sought with a large enough effect; an effect the other way counts as inactive or inconclusive; further: nearly all actives have a fitted effect of over 45% in size; further: potency means the concentration at half of the fitted maximal effect)
# Procedure, shortened: as §2
# [13] = qHTS assay for measurement of the activity of small molecule inhibitors on Zika virus induced Caspase-3 activity in human iPSC derived neural progenitor cells (hNPCs) (AID 1224857; active means well fitted curve in the direction sought with a large enough effect; an effect the other way counts as inactive or inconclusive; further: nearly all actives have a fitted effect of over 65% in size; further: potency means the concentration at half of the fitted maximal effect)
# Procedure, shortened: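 Zika virus (2 FFU/cell) infection of human iPSC-derived NPCs, 6 h, following 1 h compound preincubation. Read-out: Caspase-Glo 3/7 luminescence.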
# [14] = qHTS assay to identify small molecule inhibitors of chordoma cells - UCH-1 (AID 1259355; active means well fitted curve in the direction sought with a large enough effect; an effect the other way counts as inactive or inconclusive; further: on the % scale 0 is the no-effect control and ±100 the full control effect; nearly all actives have a fitted effect of over 55% in size)
# Procedure, shortened: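 Screening used approved and investigational drugs in 15-point titration against 800 seeded cells per well. A fixed combination of auranofin with camptothecin, doxorubicin, rubitecan and topotecan followed compound addition, and growth was scored by CellTiter-Glo after 48hr.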
# [15] = qHTS assay to identify small molecule inhibitors of chordoma cells - UCH-2 (AID 1259356; active means well fitted curve in the direction sought with a large enough effect; an effect the other way counts as inactive or inconclusive; further: on the % scale 0 is the no-effect control and ±100 the full control effect)
Compound,"remaining proliferation (% of control), lower = more inhibition [1]","parasite growth, % of DMSO control [2]","parasite growth remaining, % of DMSO control (lower = more inhibition) [3]","parasite growth, % of control (lower = inhibition) [4]","growth, % of control [5]","cell viability, % of control (lower = more cytotoxic) [6]",viability (% of control) [7],Potency [8],Potency [9],Potency [10],Potency [11],Potency [12],Potency [13],Potency [14],outcome [15]
C[C@@H]1CCN(C(=O)CC#N)C[C@H]1N(C)c1ncnc2[nH]ccc12,56.2%,72.5%,96.3%,93.5%,74.7%,52.4%,110%,inactive,inactive,inactive,inactive,inactive,–,–,–
COCCOC(=O)C1=C(C)NC2=C(C(=O)CC(c3ccccc3OC)C2)C1c1cccc(O)c1 (stereo not given),–,–,9.83%,51.8%,17.6%,4.78%,5.74%,inactive,–,–,–,–,inactive,–,–
COc1cc2nc(-c3ccc(N4CCN(C)CC4)cc3)nc(NCCN3CCOCC3)c2cc1OC,-0.898%,5.09%,–,12.1%,2.87%,1.57%,2.25%,–,0.0166 µM (active),–,0.0332 µM (active),0.0418 µM (active),5.9 µM (active),–,–
CC(=NNC(=S)N1CCC1)c1ccccn1,–,–,–,10.5%,6.19%,91.1%,9.75%,–,–,–,–,–,16.6 µM (active),–,–
Cc1ccc(C(=O)Nc2cccc(C(F)(F)F)c2)cc1Nc1nc(-c2cccnc2)nc2c1cnn2C,–,–,12%,27.1%,–,6.02%,3.12%,inactive,14.8 µM (active),18.7 µM (active),13.2 µM (active),13.2 µM (active),–,–,–
C[N+]1(C)[C@@H]2CC(OC(=O)[C@H](CO)c3ccccc3)C[C@H]1[C@H]1O[C@@H]12 (stereo not given in full),–,93.9%,–,84.8%,–,112%,130%,inactive,inactive,–,inactive,inactive,–,inactive,inactive
COc1cc2ncnc(Nc3ccc(F)c(Cl)c3)c2cc1OCCCN1CCOCC1,–,–,–,–,–,14.5% [at 92.2 µM],4.41% [at 92.2 µM],–,10.8 µM (active),–,–,–,–,–,–
CS(=O)(=O)N(Cc1ccco1)CC(O)Cn1c2ccccc2c2ccccc21 (stereo not given),–,34.3%,–,58.2%,16.4%,75.4%,65.5%,inactive,–,–,–,–,–,–,–
O=c1c(-c2ccc(O)cc2)coc2cc(OC3O[C@H](CO)[C@H](O)[C@H](O)[C@H]3O)cc(O)c12 (stereo not given in full),–,57%,88.8%,65.7%,54%,74.8%,37.3%,–,3.72 µM (active),7.43 µM (active),18.7 µM (active),10.5 µM (active),–,–,–
COc1ccc(Cc2nccc3cc(OC)c(OC)cc23)cc1OC,–,5.44%,–,18.7%,2.71%,47.4%,96.9%,–,20.9 µM (active),–,–,23.5 µM (active),–,–,–
Clc1ccc(C(c2ccc(Cl)cc2)n2cc[n+](CC(OCc3ccc(Cl)cc3Cl)c3ccc(Cl)cc3Cl)c2)cc1 (stereo not given),–,6.19%,5.85%,17.2%,7.48%,1.6%,3.49%,inactive,16.6 µM (active),20.9 µM (active),23.5 µM (active),20.9 µM (active),–,–,–
